Compound activity (PubChem BioAssay)
This is one part of a sample in which hits are shown more often than they occur.
Cruzain inh Det – cruzain (T. cruzi) inhibition with detergent. hit rate 0.43% among 200,000. Potency, µM, without a hit: max response, negative = inhibition, most hits filed as inhibitors. purified cruzain, Z-FR-AMC fluorescence, 0.01% Triton;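 further: plate controls were neutral wells for no effect and buffer without enzyme for full effect; nearly all actives have a fitted effect of over 40% in size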
Target sequence (P25779 123-467 limits assumed): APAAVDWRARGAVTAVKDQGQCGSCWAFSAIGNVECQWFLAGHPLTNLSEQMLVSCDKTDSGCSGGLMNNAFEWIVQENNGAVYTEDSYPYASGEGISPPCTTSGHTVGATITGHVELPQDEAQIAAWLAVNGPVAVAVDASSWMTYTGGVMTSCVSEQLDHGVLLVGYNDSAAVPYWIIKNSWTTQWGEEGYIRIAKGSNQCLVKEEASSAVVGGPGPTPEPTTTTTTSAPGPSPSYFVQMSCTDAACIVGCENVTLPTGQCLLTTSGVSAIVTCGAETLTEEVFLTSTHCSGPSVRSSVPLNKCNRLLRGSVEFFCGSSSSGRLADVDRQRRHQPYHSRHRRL
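Cruzain (1.5 nM) preincubated 15 min at RT with compound in 100 mM sodium acetate pH 5.5, 5 mM DTT, 0.01% Triton X-100. Reaction started with 2 uM Z-FR-AMC; AMC fluorescence (ex 360/em 450 nm) change over 60 s gave rate.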
Giardia FBPA inh – inhibitors of Giardia lamblia fructose-1,6-bisphosphate aldolase; hit rate 0.71% among 290,000; purified Giardia FBPA; Potency, µM (highest dose often 59.6 µM), for inactives: at the highest dose activity, negative = inhibition, hits mostly inhibitors; A8B2U2; AID 2451; further: nearly all actives have a fitted effect of over 55% in size
Target sequence (A8B2U2 whole entry, looked up): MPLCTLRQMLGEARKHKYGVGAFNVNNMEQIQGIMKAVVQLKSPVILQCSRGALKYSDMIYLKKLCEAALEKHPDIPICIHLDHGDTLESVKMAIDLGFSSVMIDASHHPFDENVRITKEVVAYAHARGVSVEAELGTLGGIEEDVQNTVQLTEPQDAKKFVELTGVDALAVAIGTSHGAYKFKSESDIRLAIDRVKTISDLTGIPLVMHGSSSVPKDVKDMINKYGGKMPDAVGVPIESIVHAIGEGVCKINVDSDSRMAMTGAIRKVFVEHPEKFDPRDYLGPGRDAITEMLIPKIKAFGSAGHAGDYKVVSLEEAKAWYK
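Giardia FBPA (40 nM reagent) was preincubated 10 min at RT with compound (up to 57.5 uM final), then substrate plus GAPDH/TPI/NAD/arsenate coupling system with diaphorase/resazurin was added; resorufin fluorescence (525/598 nm) was read after 20 min.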
Cruzain inh noDet – cruzain (T. cruzi) inhibition without detergent | P25779 | purified cruzain, Z-FR-AMC fluorescence, no detergent | Potency, µM, inactives show max response, negative = inhibition, usual class: inhibitors | hit rate 2.3% among 200,000 | AID 1476;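 further: plate controls were enzyme without inhibitor for no effect and buffer without enzyme for full effect; nearly all actives have a fitted effect of over 40% in size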
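Purified cruzain at 1.5 nM, pre-incubated 15 min with compound at room temperature in 100 mM sodium acetate pH 5.5, 5 mM DTT, 0.00005% Triton X-100. Reaction started with 2 uM Z-FR-AMC; AMC fluorescence increase over 60 s gives rate.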
Starred values were filed as active, the others as inactive; ? = inconclusive; . = no result given; [ ] = dose if it differs, or a comment. The call rests on the fitted dose curve; in most records, active means well fitted curve in the direction sought with a large enough effect; inconclusive means small, poorly fitted or top-dose-only effect, or another doubt; inactive means no such curve, though single readings can be large; an effect the other way counts as inactive or inconclusive. Unless noted, on the % scale 0 is the no-effect control and ±100 the full control effect; potency means the concentration at half of the fitted maximal effect.

SMILES | Cruzain inh Det | Giardia FBPA inh | Cruzain inh noDet
Cc1cc(C(C)C)n2c(nc3ccccc32)c1C#N | . | 1% | .
C#C[C@]1(O)CCC2C3CCC4=Cc5oncc5C[C@@]4(C)C3CC[C@@]21C (stereo not given in full) | -12% | 4% | 1%
COc1ccccc1CNc1ncnc2c1c(-c1ccccc1)cn2-c1ccc(Br)cc1 | -1% | . | 7.9µM*
Cc1cccc(OCCCCn2c(CO)nc3ccccc32)c1 | . | 8% | .
CN1CCC(NC(=O)Nc2ccc(Br)cc2)CC1 | . | 0% | .
Cc1ccc(OCC(=O)Nc2ccc(N3CCCC3)cc2)cc1C | ? | ? | 2.5µM*
Cc1ccc(CNC(=O)c2ccc(Nc3nc4ccccc4n4nnnc34)cc2)cc1 | -1% | . | -12%
COc1ccc2[nH]c3c(NCc4ccco4)ncnc3c2c1 | 18µM* | -1% | ?
CC(=O)c1ccc(S(=O)(=O)Nc2ccc(-c3cn4c(C)csc4n3)cc2)cc1 | -4% | . | 25µM*
CC(C)=C(C#N)c1nc2ccccc2s1 | -7% | 12% | -5%
O=C1[C@@H]2[C@H]3C(=CC[C@@H]2C(=O)N1Cc1ccccc1)C1(OCCCO1)[C@H]1O[C@@H]1[C@H]3O | . | -9%[12.9 µM] | .
CCC(=O)Nc1ccc2nc(SCCOc3ccc(C)cc3OC)sc2c1 | -7% | . | ?
Cc1ccc(C(=O)Cn2nnc3c(sc4nc5c(c(-c6ccccc6)c43)CCC5)c2=O)cc1 | -3% | 4% | 20µM*
COc1cccc(/C=C/C(=O)c2c(O)cc(C)oc2=O)c1O | -2% | -19% | -1%
CCOC(=O)c1csc(NC(=O)c2ccc(S(=O)(=O)N(C)C)cc2)n1 | 4% | 2% | 4%
O=C(Nc1c(C(=O)c2ccccc2)oc2ccccc12)c1cc(-c2ccccc2O)n[nH]1 | -4% | 4% | 13µM*
COc1ccc(-c2cn3c(n2)sc2cc(C(=O)NC4CCCCCC4)ccc23)cc1 | -5% | . | -8%
O=C1N/C(=N\N=C\c2cccs2)SC1Cc1ccc(Cl)cc1 (stereo not given) | -6% | -16% | 2.5µM*
COc1cc(NC(=O)CNC(c2ccccc2)c2ccccc2)cc(OC)c1OC | . | 1% | .
CCCC(=O)Nc1nc(C)c(-c2csc(Nc3ccc(Cl)cc3)n2)s1 | -3% | -7% | 13µM*
CCCc1[nH]nc2c1C(c1cc(OC)cc(OC)c1)C(C#N)=C(N)O2 (stereo not given) | -4% | -28% | -3%
O=C(CN1CCc2ccccc21)Nc1ccc2c(c1)OCO2 | -2% | -12% | 13µM*
C/C(=N\S(=O)(=O)c1ccc(C)cc1)NC(=S)Nc1ccccc1 | . | -19% | .
CCc1ccc(NCc2cc3cc4c(cc3n(CC(=O)Nc3ccc(F)cc3)c2=O)OCCO4)cc1 | -8% | . | 20µM*
Cc1cc(C)cc(OCC(=O)Nc2ccc(N3CCCC3)cc2)c1 | ? | -23% | 4µM*
SMILES | Cruzain inh Det | Giardia FBPA inh | Cruzain inh noDet
CCOC(=O)/C(C#N)=C1/C(=O)N(Cc2ccccc2)c2ccccc21 | . | 10µM* | .
Clc1ccccc1-c1ccc2ncnc(NCCN3CCOCC3)c2c1 | -2% | 5% | 7%
COc1cc(-c2cc(C(=O)Nc3cccc(S(=O)(=O)N(C)C)c3)c3ccccc3n2)cc(OC)c1OC | . | -6% | .
CCCCCCCC/C=C\CCCCCCCCCCCC(=O)O | . | 10% | .
COc1ccc(-c2c(C#N)c(SCC(=O)Nc3ccc(C)cc3)nc(C)c2C(=O)Nc2ccccc2)cc1 | -2% | . | -17%
O=c1ccn(-c2cccc(C(F)(F)F)c2)nc1-c1ccn(-c2ccccc2)n1 | -1% | 32µM* | 22%
COc1cc(/C=N/Nc2ccccc2)ccc1OC(=O)c1cccs1 | -3% | -9% | 13µM*
Fc1cccc(Nc2nc3ccccc3n3nnnc23)c1 | 0% | 2% | ?
CN1CCN(c2ncc3nc(-c4cccc(C#N)c4)c(=O)n(CCC#N)c3n2)CC1 | ? | 0% | ?
COc1ccccc1NC(=O)C1=C(C)Nc2c(C(=O)Nc3cccc(C)c3)cnn2C1c1ccccc1C (stereo not given) | -5% | . | ?
CCCc1cc(=O)oc2c(CN(CC)CC)c(O)c(Cl)cc12 | . | -11% | .
O=C(NCc1ccccc1Cl)c1ccc2c(c1)ncn2-c1cccc(F)c1 | -9% | . | -10%
CCOc1cc(C(=O)N2CC(=O)Nc3ccc(F)cc3C2c2ccccc2)cc(OCC)c1OCC (stereo not given) | 1% | . | 7%
C=CCn1c(-c2ccccc2)n[nH]c1=S | 0% | -19% | -9%
COc1ccc([C@@H]2CC(=O)c3c(O)cc(O[C@@H]4O[C@H](CO)[C@@H](O)[C@H](O)[C@H]4O[C@@H]4O[C@@H](C)[C@H](O)[C@@H](O)[C@H]4O)cc3O2)cc1 | . | -1% | .
COc1ccccc1NC(=O)c1ccc(NC(=O)COC(=O)CC(NC(=O)c2ccccc2Cl)c2ccccc2)cc1 (stereo not given) | -6% | 0% | 20µM*
COc1ccc(NC(=O)Cn2c(=O)n(-c3cccc(C(F)(F)F)c3)c(=O)c3sccc32)cc1 | -3% | . | 2%
CCOc1ccc2nc(NC(=O)CSc3nc4ccccc4c(=O)n3Cc3ccco3)sc2c1 | 2% | 3% | 7.9µM*
COc1ccc(C2=Nn3c(nnc3-c3ccc(OC)cc3OC)SC2)cc1 | . | 1% | .
CC(=O)C(Sc1nccc(-c2cccs2)n1)C(C)=O | . | 18µM* | .
N#C/C(C(=O)Oc1ccccc1)=C1/Nc2ccccc2-c2ccccc21 | 2% | . | 13µM*
Cc1ccc(C(=O)NCC(=O)OCC(=O)Nc2ccccc2[N+](=O)[O-])cc1 | 11µM* | 0% | 7.9µM*
CCc1ccc(CNc2ncnc3onc(-c4ccc(Cl)cc4)c23)cc1 | -3% | . | -9%
COc1ccc2[nH]cc(CCNc3cc(-c4ccccc4OC)ncn3)c2c1 | -2% | -12% | -12%
OC[C@@H]1OC(O)[C@@H](O)[C@H](O)[C@@H]1O (stereo not given in full) | . | -3% | .
COc1ccc(NC(=O)c2sc3nc4c(cc3c2N)CN(C(C)C)CC4)c(OC)c1 | -9% | . | -3%
O=C(Nc1ncc(Cc2ccccc2Cl)s1)C1=NCCN1 | -5% | 10% | 9%
CCOC(=O)c1c(C)[nH]c(C)c1S(=O)(=O)N1CCCC(C(=O)Nc2cccc(CC)c2)C1 (stereo not given) | -3% | . | ?
O=C(N=Nc1c(O)n(Cc2ccccc2)c2ccccc12)c1cc2ccccc2cc1O | -8% | ? | 7.9µM*
O=C(NCc1ccc(OC(F)(F)F)cc1)C12CN(Cc3ccccc3)CC1C(c1cccc([N+](=O)[O-])c1)=NO2 (stereo not given) | 1% | 7% | 20µM*
